DT40 TDP1 CPT = DT40-hTDP1 cell growth loss with CPT. chicken DT40 Tdp1-/-;hTDP1 cells + 20 nM CPT, ATP luminescence, 48 h. Potency, µM (top dose mostly 46.2 µM), inactives show at the top dose activity change, negative = growth inhibition, hits mostly inhibitors. 12% of 420,000 active. AID 686979; further: potency means the concentration at half of the fitted maximal effect; on the % scale 0 is the no-effect control and ±100 the full control effect; nearly all actives have a fitted effect of over 55% in size
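Chicken DT40 Tdp1-/- cells stably complemented with human TDP1 were seeded at 400 cells/well in medium containing 20 nM camptothecin, exposed to pin-transferred compounds, and grown at 37 °C for at least 48 hr. Viability was read as ATP luminescence.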
IL-1B inflam inh = inflammasome signaling inhibition, IL-1 beta readout. AID 743279. activity change, % at 57.5 µM. 4.7% of 360,000 active. THP-1 LPS/ATP IL-1B secretion, AlphaLISA, 16 h; hits give low values; in the data active means activity change below about -50%; inconclusive means mostly about -30% to -49%; further: on the % scale 0 is the no-effect control and ±100 the full control effect
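Secreted IL-1B measured by AlphaLISA bead assay after 16 h compound exposure of THP-1 cells; compounds (final up to 57.5 uM) added 1 h before LPS (250 ng/mL) and ATP (1.25 mM) stimulation; lower signal means less secretion.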
BCR signal inh = blocks chronic active B-cell receptor signaling | ABC-DLBCL IkBa-CBG/CBR reporter, luminescence ratio, 4 h | AID 493014 | 0.05% of 340,000 active | Potency, µM (doses to about 46.1 µM), for inactives: at the highest dose activity change, negative = inhibition, hits mostly inhibitors; active means well fitted inhibition curve with a large enough effect in the signal ratio, with a control signal flat, not every such curve was filed as active; inconclusive means small, poorly fitted or top-dose-only effect, or effect the other way, or a change in a side signal; the % refers to the signal ratio;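 further: potency means the concentration at half of the fitted maximal effect; plate controls were basal doxycycline-induced cells for no effect and cells given 10 µM MG132 for full effect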
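Doxycycline induced both beetle luciferases in TMD8 lymphoma cells; IKK-driven degradation limits the IkappaBalpha-fused green signal, while red luminescence normalises for cell number and nonspecific effects. Compounds tested up to 46 uM, 4 hrs.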
MCF10A rereplic = DNA re-replication induction in MCF 10a cells; MCF 10A DNA re-replication, Hoechst nuclear intensity, 48 h; Potency, µM (doses to about 46.1 µM), without a hit: at the top dose activity, positive = re-replication, actives largely listed as activators; 2.9% of 350,000 active; AID 624296; further: potency means the concentration at half of the fitted maximal effect; % of control where 0% means no effect; nearly all actives have a fitted effect of over 50% in size
DT40 TDP1 no CPT = qHTS for Inhibitors of human tyrosyl-DNA phosphodiesterase 1 (TDP1): qHTS in cells in absence of CPT; 15% of 420,000 active; Potency, µM (highest dose often 46.2 µM), inactives show at the highest dose activity change, negative = growth inhibition, actives largely listed as inhibitors; DT40 Tdp1-/- hTDP1 cells, no CPT, ATP luminescence, 48 h; further: potency means the concentration at half of the fitted maximal effect; on the % scale 0 is the no-effect control and ±100 the full control effect; nearly all actives have a fitted effect of over 55% in size
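No-CPT arm: Tdp1-/-;hTDP1 DT40 cells (400/well) plus compounds, incubated ≥48 hr at 37 °C. Readout CellTiter-Glo luminescence.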
SW480 rereplic = induces DNA re-replication in SW480 colon adenocarcinoma cells | SW480 DNA re-replication, Hoechst DNA content imaging, 48 h | Potency, µM (series often up to 46.1 µM), inactives show at the top dose re-replication activation, hits mostly activators | AID 624297 | 1.8% of 340,000 active; further: potency means the concentration at half of the fitted maximal effect; % of control where 0% means no effect; nearly all actives have a fitted effect of over 55% in size
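250 cells/well; 23 nL cpd via pin tool; 48 hr, 37 C, 5% CO2; Hoechst 40 min; imager read of total nuclear intensity, ex 405/em 500-530 nm.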
* marks the source's active call; other numbers are inactive results; ? = inconclusive; . = no result shown; [ ] = dose if it differs, or a comment. Sampled rows, rich in hits. Any-hit rate of the full collection: about 19%. Unless noted, the call rests on the fitted dose curve; in most records, active means well fitted curve in the direction sought with a large enough effect; inconclusive means small, poorly fitted or top-dose-only effect, or another doubt; inactive means no such curve, though single readings can be large; an effect the other way counts as inactive or inconclusive.

SMILES	DT40 TDP1 CPT	IL-1B inflam inh	BCR signal inh	MCF10A rereplic	DT40 TDP1 no CPT	SW480 rereplic
CCOC(=O)c1sc(NC(=O)CSc2nnc(Cc3ccccc3)o2)c(C#N)c1C	11.6µM*	-19.2	?	9.3%	16.4µM*	-11.4%
Cc1ccc(CSc2nc3ccccc3c(=O)n2Cc2ccco2)cc1	?	16.2	?	?	?	13.0%
CC(=O)NNc1cc(C)nc(N)n1	3.0%	8.5	2.4%	-0.2%	5.1%	-3.4%
CCOC(=O)C(=C1Nc2ccccc2N1)n1c(-c2cccnc2)nc2ccccc21	11.6µM*	-2.1	.	.	?	.
O=c1c(CCc2ccccc2)nc2cnc(N3CCNCC3)nc2n1-c1ccccc1	-26.9%	.	.	.	4.5%	.
Cc1cc(C)n2nc(-c3ccccc3)c(-c3ccccc3)c2n1	?	7.2	-2.2%	13.3%	?	?
O=C(Nc1ccc(S(=O)(=O)N(Cc2ccccc2)c2ccccc2)cc1)c1ccc([N+](=O)[O-])cc1	2.91µM*	.	.	.	?	.
COc1ccc(-n2c(C)nc3c(cnn3-c3ccc(C)cc3)c2=O)cc1	14.6µM*	-12.5	?	?	?	-14.8%
O=C(O)C(=O)Nc1nc(-c2ccc3c(c2)OCCO3)cs1	-4.3%	-9.6	2.2%	1.5%	-4.0%	-6.1%
O=c1c(Cc2ccc(F)cc2)c(O)ccn1CCCn1ccnc1	-2.1%	5.3	-9.1%	8.6%	9.8%	?
CCOC(=O)Cc1csc(N/N=C/c2ccc(C(F)(F)F)cc2)n1	8.8%	6.0	?	-4.6%	-6.8%	-1.4%
COc1cc(-c2noc(CN3CCN(c4cccc(Cl)c4)CC3)n2)cc(OC)c1OC	16.4µM*	.	.	.	20.6µM*	.
CC=C1C2C=C(C)CC1(N)c1ccc(=O)[nH]c1C2 (centres undefined)	-18.9%	.	.	.	-0.6%	.
CC(C)C[C@@H](CN1CCCC1CN1C(=S)NC[C@@H]1Cc1ccc(O)cc1)N1C[C@H](Cc2ccc(O)cc2)N(CCc2ccccc2)C1=S (some centres undefined)	13µM*	0.0	.	9.8%	7.31µM*	12.9%
CC(C)CNC(=S)N1CCN(c2nc(-c3ccc(Cl)cc3)cs2)CC1	?	-68.7*	5.1%	0.2%	16.4µM*	9.8%[1.84 µM]
COc1ccc(-c2noc(CSc3nnc(-c4ccncc4)n3-c3ccccc3)n2)cc1	16.4µM*	.	.	.	23.1µM*	.
Nc1cc(N)c(OCC(F)(F)F)cc1OCC(F)(F)F	2.59µM*	-5.2	7.5%	-4.1%	9.2µM*	6.2%
Cc1cc(=O)oc2cc(NC(=S)NNC(=O)c3c(Cl)cnn3C)ccc12	-24.8%	0.0	?	27.0%	-8.2%	-13.9%
COC(=O)C(Cc1ccccc1)NCC(=O)Nc1cccc(Cl)c1C (centres undefined)	-27.9%	18.7	-3.5%	-0.2%	0.3%	-24.5%
COc1ccc(Cc2noc(CN3CCN(c4ccc(Cl)cn4)CC3)n2)cc1OC	?	?	-18.0%	9.2%	18.4µM*	-0.1%
CC(C)(C)OC(=O)C[C@@H]1C/C=C\C[C@H](CC(=O)N(CCO)Cc2ccccc2)C(=O)NC[C@H](c2ccccc2)OC1=O	?	-22.6	?	11.6%	?	-0.3%
CC(C)(C)c1ccc(C(=O)O/N=C(\N)c2ccccn2)cc1	23.1µM*	-64.9*	0.3%	0.6%	-21.8%	?
CN1CCN(S(=O)(=O)c2ccc(NC(=O)COc3ccccc3Cl)cc2)CC1	-4.2%	37.0	-12.0%	?	-1.3%	16.6%
Cc1nc(N/N=C/c2cccc(F)c2)cc(N2CCOCC2)n1	?	-96.7*	-1.2%	1.4%	?	?
CC(C)(C)OC(=O)C[C@@H]1C/C=C\C[C@@H](CC(=O)N(CCO)Cc2ccccc2)C(=O)NC[C@H](c2ccccc2)OC1=O	11.6µM*	-6.4	-1.0%	0.5%	?	-0.4%
SMILES	DT40 TDP1 CPT	IL-1B inflam inh	BCR signal inh	MCF10A rereplic	DT40 TDP1 no CPT	SW480 rereplic
COc1ccc(-c2nn(-c3ccccc3)cc2C(=O)NCCCn2ccnc2)cc1	?	?	-1.2%	?	-12.3%	4.0%
COc1cc(CN2CCN(Cc3cccc(OC)c3OC)CC2)cc(OC)c1	3.0%	18.2	-12.3%	12.0%	-4.5%	-1.7%
CN(C)c1ccc(-c2ccnc3c2CC(C)(C(=O)NCc2ccc(F)c(F)c2)O3)cc1 (centres undefined)	9.2µM*	0.1	.	.	9.2µM*	.
CCN(CCn1cccn1)C(=O)c1ccc2nc(Cc3ccc(OC)cc3)oc2c1	?	4.5	5.0%	-1.3%	?	-19.8%
COc1ccccc1C=C(C(=O)c1ccccc1)c1ccccc1	-25.4%	-18.3	.	.	?	.
Cc1nc2nc(SCC(=O)NC(C)c3ccccc3)nn2c(C)c1Cc1c(F)cccc1Cl (centres undefined)	23.1µM*	.	.	.	16.4µM*	.
O=C(Nc1nc2cc3c(cc2s1)OCCO3)c1ccncc1	?	-15.1	?	2.2%	23.1µM*	3.7%
COc1ccc(Oc2ncc3nc(-c4cccs4)c(=O)n(CCC#N)c3n2)cc1	-32.6%	.	.	.	-29.7%	.
Cc1ccc(-c2nc3[nH]c(=O)cc(NC(=O)C(C)C)n3n2)cc1	?	15.6	0.6%	-0.1%	?	-12.8%
Cc1ccc(S(=O)(=O)c2cccc(S(=O)(=O)N3CCCC3)c2)cc1S(=O)(=O)N1CCCC1	20.6µM*	-14.0	0.7%	13.0%	18.4µM*	-0.9%
COc1ccccc1Nc1c2c(nc3ccc(NC(=O)/C=C/c4cccc(OC)c4OC)cc13)CCCC2	3.26µM*	.	.	.	4.11µM*	.
CC(C)Cn1nc(NC(=O)c2ccco2)c2cc3ccccc3nc21	14.6µM*	39.7	?	?	13µM*	16.4µM*
CCCC[C@]12Cc3ccccc3C(O1)c1c(c3ccccc3oc1=O)O2	.	.	-5.3%[9.22 µM]	.	.	.
Cc1ccccc1Cn1c(=O)n(CCCCC(=O)NCc2ccccc2Cl)c(=O)c2ccccc21	-11.1%	.	.	.	?	.
